Source: the supplement of paper PMC11732987, “Enantioselective OTUD7B fragment discovery through chemoproteomics screening and high-throughput optimisation” (Communications Chemistry, 2025)

Legend:
Assay in all cases: log2 ratio of Biotin-Ahx-Ub-VS probe labelling (fragment/DMSO); higher = less target engagement (more negative = stronger competition), active = hit call of the paper (q ≤ 0.05, log2 ratio ≤ -1)
Conditions in all cases: compound concentration: 200 uM; treatment time: 3 h
OTUD6B = target: T1, OTUD6B (UniProt Q8N6M0)
T1 sequence (whole entry): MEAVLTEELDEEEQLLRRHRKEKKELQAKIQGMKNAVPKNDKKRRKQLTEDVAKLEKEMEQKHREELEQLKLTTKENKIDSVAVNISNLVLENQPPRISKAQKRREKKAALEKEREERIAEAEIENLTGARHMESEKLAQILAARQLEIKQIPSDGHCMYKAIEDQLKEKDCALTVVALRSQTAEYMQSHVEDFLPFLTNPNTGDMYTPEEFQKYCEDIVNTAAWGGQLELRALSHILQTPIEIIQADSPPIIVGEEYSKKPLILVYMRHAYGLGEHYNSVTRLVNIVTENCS
Outline: (§1)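 Each value is an average log2 ratio of fragment to vehicle, tested by unpaired t-test. The underlying Spectronaut label-free quantities were global-median-normalised, and only proteins with ≥2 unique peptides were included. Triplicate HEK293T lysate samples (495 µg) were exposed to fragment at 200 µM or vehicle for 3 h, then to Biotin-Ahx-Ub-VS at 0.5 µM final for 1 h, before NeutrAvidin enrichment of labelled DUBs, LysC and trypsin digestion, and diaPASEF LC-MS/MS.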

OTUD7B = target: T2, OTUD7B (UniProt Q6GQQ9)
T2 sequence (whole entry): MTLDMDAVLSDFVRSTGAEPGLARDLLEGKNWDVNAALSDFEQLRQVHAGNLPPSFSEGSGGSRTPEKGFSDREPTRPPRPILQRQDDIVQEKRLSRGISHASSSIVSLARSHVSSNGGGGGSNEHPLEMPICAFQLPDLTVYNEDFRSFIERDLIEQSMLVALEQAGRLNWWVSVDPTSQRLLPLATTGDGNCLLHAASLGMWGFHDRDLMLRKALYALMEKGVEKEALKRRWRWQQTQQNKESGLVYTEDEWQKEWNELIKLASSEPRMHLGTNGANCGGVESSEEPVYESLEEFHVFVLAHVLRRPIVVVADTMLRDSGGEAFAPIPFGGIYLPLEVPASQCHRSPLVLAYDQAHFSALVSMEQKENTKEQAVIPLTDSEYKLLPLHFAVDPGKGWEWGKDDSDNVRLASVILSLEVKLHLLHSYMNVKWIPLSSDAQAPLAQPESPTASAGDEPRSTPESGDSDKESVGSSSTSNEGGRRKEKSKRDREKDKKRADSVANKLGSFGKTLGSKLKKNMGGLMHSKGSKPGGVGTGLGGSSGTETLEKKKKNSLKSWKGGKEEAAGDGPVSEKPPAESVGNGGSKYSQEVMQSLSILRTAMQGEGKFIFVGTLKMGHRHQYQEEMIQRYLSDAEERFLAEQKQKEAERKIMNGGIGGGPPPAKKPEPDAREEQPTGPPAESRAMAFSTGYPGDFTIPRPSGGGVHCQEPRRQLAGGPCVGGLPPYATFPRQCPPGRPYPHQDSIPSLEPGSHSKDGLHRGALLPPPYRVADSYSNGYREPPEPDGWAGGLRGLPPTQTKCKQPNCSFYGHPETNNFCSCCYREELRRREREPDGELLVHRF
Outline: as §1

PRPF8 = PRPF8 (UniProt Q6P2Q9)
Outline: as §1

PSMD7 = target: T3, PSMD7 (UniProt P51665)
T3 sequence (whole entry): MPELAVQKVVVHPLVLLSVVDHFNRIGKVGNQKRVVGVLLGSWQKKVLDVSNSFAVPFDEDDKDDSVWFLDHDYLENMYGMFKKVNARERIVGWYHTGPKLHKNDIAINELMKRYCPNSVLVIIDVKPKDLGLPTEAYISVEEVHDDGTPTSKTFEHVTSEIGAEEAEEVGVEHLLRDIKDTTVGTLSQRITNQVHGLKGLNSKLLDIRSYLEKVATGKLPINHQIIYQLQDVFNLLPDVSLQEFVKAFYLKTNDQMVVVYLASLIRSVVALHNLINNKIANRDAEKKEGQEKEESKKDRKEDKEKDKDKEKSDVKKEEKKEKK
Outline: as §1

UCHL1 = UCHL1 (UniProt P09936)
Sequence of UCHL1 (P09936 whole entry, looked up): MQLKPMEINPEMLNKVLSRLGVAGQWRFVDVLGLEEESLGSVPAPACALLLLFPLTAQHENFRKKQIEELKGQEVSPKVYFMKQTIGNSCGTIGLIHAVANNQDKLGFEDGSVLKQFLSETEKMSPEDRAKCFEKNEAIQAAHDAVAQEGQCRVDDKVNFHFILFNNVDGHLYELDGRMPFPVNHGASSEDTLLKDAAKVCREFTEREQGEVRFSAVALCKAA
Outline: as §1

UCHL3 = target: T4, UCHL3 (UniProt P15374)
T4 sequence (whole entry): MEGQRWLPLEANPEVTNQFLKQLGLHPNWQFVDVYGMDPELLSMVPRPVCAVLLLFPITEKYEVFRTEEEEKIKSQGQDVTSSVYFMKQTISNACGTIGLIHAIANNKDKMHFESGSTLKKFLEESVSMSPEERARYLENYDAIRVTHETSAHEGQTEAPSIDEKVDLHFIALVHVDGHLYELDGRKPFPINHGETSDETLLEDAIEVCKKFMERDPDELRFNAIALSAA
Outline: as §1

UCHL5 = target: T5, UCHL5 (UniProt Q9Y5K5)
T5 sequence (whole entry): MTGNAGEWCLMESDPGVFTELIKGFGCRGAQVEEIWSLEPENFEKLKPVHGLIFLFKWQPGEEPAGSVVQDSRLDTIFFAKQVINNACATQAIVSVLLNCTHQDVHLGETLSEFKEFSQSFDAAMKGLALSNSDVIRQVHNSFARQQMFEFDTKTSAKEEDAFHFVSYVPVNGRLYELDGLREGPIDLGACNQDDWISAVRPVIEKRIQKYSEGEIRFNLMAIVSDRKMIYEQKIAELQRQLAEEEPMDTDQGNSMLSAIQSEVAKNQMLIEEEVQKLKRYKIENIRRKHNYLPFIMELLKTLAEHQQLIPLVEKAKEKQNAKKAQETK
Outline: as §1

USP10 = USP10 (UniProt Q14694)
Sequence of USP10 (Q14694 whole entry): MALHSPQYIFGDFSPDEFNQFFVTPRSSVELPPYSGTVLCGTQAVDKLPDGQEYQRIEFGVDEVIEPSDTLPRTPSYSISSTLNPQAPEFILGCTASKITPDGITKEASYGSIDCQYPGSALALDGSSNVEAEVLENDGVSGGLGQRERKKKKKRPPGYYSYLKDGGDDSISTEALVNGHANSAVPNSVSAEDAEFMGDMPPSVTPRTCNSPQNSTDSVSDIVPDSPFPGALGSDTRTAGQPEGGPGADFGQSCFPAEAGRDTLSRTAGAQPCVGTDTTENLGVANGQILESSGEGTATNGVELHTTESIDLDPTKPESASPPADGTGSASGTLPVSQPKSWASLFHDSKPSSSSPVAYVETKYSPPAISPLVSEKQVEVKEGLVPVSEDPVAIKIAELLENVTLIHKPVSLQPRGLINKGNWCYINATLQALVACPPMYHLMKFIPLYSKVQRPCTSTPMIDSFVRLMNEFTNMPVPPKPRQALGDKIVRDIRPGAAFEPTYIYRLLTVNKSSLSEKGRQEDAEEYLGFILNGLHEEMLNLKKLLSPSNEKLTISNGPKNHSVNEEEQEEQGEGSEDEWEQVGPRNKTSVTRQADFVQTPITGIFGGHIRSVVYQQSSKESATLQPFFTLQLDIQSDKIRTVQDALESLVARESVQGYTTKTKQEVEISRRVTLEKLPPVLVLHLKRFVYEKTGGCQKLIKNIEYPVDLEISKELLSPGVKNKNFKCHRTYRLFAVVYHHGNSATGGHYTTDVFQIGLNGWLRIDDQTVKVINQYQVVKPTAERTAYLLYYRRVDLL
Outline: as §1

USP15 = target: T6, USP15 (UniProt Q9Y4E8)
T6 sequence (whole entry): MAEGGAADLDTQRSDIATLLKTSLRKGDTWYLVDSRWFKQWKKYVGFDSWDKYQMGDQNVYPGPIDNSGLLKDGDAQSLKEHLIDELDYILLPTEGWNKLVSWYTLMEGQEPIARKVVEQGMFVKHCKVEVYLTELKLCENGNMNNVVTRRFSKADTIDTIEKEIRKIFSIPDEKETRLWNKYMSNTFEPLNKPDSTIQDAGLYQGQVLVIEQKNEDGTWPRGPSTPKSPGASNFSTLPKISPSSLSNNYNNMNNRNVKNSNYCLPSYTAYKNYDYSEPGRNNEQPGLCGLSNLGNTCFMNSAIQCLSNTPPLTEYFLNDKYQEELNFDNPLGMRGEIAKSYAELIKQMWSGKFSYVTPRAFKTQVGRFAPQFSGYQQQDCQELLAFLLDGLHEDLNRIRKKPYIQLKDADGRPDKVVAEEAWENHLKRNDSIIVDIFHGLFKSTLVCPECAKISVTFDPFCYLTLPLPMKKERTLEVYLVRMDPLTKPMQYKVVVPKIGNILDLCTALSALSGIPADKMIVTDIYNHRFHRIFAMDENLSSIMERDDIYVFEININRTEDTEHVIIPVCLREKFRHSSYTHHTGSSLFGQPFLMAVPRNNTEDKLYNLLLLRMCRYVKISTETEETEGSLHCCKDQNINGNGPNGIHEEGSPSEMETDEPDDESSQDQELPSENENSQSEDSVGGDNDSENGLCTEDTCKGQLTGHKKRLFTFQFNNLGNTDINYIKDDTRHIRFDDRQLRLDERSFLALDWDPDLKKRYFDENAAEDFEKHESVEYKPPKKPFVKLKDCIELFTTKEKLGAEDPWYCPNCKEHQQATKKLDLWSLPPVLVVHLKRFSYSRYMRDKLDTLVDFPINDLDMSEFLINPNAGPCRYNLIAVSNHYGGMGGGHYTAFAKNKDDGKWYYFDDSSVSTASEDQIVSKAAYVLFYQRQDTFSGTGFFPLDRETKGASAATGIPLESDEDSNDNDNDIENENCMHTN
Outline: as §1

USP16 = USP16 (UniProt Q9Y5T5)
Sequence of USP16 (Q9Y5T5 whole entry, looked up): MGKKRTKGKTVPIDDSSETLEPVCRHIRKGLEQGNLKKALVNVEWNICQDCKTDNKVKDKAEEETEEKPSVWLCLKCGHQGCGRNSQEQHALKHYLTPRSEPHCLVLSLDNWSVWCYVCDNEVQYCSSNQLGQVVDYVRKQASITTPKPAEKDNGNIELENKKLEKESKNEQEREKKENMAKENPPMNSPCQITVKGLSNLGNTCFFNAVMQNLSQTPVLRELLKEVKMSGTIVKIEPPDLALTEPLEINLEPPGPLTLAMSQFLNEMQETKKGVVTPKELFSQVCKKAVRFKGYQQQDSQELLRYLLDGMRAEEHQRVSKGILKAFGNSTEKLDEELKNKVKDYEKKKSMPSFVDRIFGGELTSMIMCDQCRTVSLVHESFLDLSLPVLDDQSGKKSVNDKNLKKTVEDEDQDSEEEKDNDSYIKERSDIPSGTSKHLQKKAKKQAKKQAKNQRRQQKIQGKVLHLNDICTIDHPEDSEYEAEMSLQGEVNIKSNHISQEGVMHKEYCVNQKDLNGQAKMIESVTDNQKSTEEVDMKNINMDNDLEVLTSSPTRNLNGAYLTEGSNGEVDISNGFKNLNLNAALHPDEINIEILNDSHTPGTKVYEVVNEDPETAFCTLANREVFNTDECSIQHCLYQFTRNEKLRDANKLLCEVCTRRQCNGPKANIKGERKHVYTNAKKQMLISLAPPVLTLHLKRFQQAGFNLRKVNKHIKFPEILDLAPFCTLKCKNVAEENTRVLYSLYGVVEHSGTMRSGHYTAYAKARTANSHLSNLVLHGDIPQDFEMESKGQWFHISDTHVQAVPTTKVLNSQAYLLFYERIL
Outline: as §1

Measured: log2 ratio of Biotin-Ahx-Ub-VS probe labelling

O=C(CCl)NC1CCC(C(F)(F)F)CC1 (stereo not given)
active: UCHL1 -1.31
inactive: OTUD6B -0.153 | OTUD7B -0.576 | PRPF8 0.103 | PSMD7 -0.258 | UCHL3 0.327 | UCHL5 -0.0657 | USP10 -0.141 | USP15 -0.158 | USP16 -0.000805
